Assay outcomes (PubChem)
DUX4 inh: DUX4-mediated transcription inhibition; 293T-iDUX4 ZSCAN4-Gaussia luciferase reporter, 24 h; stronger effect = lower value; activity change, negative = inhibition, % (concentration not given with the values); 0.8% of 37,000 active;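 active = mean inhibition of at least 10% in the main channel, exceeding the control channel by a set limit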
Of the large screens only hits and unclear results are named; the others gave an inactive call; ! = repeats disagree. The entries come from a sample that favours hits as a whole.

O=C(Cc1ccncc1)N1CCCCN2[C@H](C1)[C@H](c1ccc(C#Cc3ccccc3F)cc1)[C@@H]2CO	DUX4 inh -63
O=C(Cc1ccncc1)N1CCCCN2[C@H](CO)[C@H](c3ccc(-c4ccncc4)cc3)[C@@H]2C1	none
CC=Cc1ccc2n(c1=O)C[C@@H]1[C@@H](CO)[C@H](C(=O)OC)[C@H]2N1CC1CCOCC1 (mixture of isomers)	none
COC(=O)[C@@H]1N[C@@H]2c3ccc(C4=CCCC4)c(=O)n3C[C@@H]2[C@H]1CO	none
N#Cc1ccc(-c2ccc([C@@H]3[C@@H](CO)N4CCCCN(C(=O)Cc5ccccc5)C[C@H]34)cc2)cc1	none
O=C(Cc1ccccc1)N1CC2(C1)[C@@H](c1ccccc1)[C@H](CO)N2Cc1cccc(F)c1	none
CC=Cc1ccc2n(c1=O)C[C@H]1[C@H](CO)[C@@H](C(=O)OC)[C@@H]2N1CC1CC1 (mixture of isomers)	none
C/C=C/c1ccc(C2[C@@H]3CN(C(C)=O)C[C@H]2N3)cc1 (stereo not given in full)	DUX4 inh -21!
CCCN1[C@@H]2Cn3c(ccc(-c4cccc(OC)c4)c3=O)[C@H]1[C@@H](C(=O)OC)[C@@H]2CO	none
Cc1ccccc1-c1ccc([C@H]2[C@@H](CO)N3CCCCN(C(=O)Cc4ccccn4)C[C@@H]23)cc1	none
